PubChem BioAssay (Tox21)
Several values for one entry are separate records, joined by “and”; a condition that tells them apart may be missing. Identical values can stand only once. Results filed as inconclusive are left out. Where a structure was tested more than once in an assay, its records may differ in their call. Activity calls are given as the source filed them. The call rests on the fitted dose curve; in most records, active means well fitted inhibition curve with a large enough effect in the repeat runs; inconclusive means weak or mixed curves; inactive means no such curve, though single readings can be large or run the other way.

The compounds below were run against Cytochrome P450 2C19 (Homo sapiens) (UniProt P33261) (assay: Cytochrome P450 Family 2 Subfamily C Member 19 (CYP2C19) small molecule antagonists: luciferase reporter qHTS assay (AID 1671197; further: nearly all actives have a fitted effect of over 65% in size)). Conditions: P450-Glo CYP2C19 enzyme, luciferin luminescence, 1 h; series mostly up to 115 µM; activity change, negative = inhibition: at the top concentration.
Sequence of Cytochrome P450 2C19 (Homo sapiens) (P33261 whole entry, looked up): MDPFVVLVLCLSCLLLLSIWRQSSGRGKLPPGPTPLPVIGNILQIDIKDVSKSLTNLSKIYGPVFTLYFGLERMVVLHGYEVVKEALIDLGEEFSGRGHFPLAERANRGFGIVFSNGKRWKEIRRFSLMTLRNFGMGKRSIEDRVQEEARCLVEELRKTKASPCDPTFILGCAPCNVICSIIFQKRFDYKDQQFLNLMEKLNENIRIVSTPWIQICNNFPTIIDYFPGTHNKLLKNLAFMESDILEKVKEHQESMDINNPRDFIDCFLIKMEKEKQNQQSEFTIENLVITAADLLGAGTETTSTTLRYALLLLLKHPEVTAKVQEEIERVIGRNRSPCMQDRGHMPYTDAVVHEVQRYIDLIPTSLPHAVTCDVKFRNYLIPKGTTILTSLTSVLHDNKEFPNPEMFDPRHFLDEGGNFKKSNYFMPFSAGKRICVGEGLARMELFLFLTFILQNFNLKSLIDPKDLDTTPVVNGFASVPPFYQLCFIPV
From the text: National Center for Advancing Translational Sciences [NCATS]
U.S. Environmental Protection Agency [EPA]
National Institutes of Environmental Health Sciences [NIEHS]
National Toxicology Program [NTP]
U.S. Food and Drug Administration [FDA]
Cytochrome P450 (CYP) enzymes are membrane-bound hemeproteins that play a key role in metabolism of drugs and xenobiotics. Evaluation of the effect of chemicals on CYP isozymes is useful to minimize the adverse drug reactions and toxicities in drug development process. Tox21 chemicals were tested for their effect on CYP enzyme activities by using P450-Glo (TM) screening systems (Promega Corporation, Madison, WI). These systems provide a luminescent method containing proluciferin substrates and are converted to luciferin products by CYP isozymes. The luciferin products formed are detected with a luciferin detection reagent, and the amount of light produced is proportional to CYP activity. P450-Glo (TM) CYP2C19 screening system (Catalog. No. V9880) was used to detect the compounds that interfere in CYP2C19 activity. The positive control compound used for CYP2C19 assay is ketoconazole (Sigma-Aldrich, St. Louis, MO).
Tox21 Assay Protocol Summary:
Two ul of enzyme-substrate mix was dispensed into medium binding white/solid 1536-well plates (Greiner Bio-One North America Inc., Monroe, NC) using a BioRaptr Flying Reagent Dispenser (FRD, Beckman Coulter, Brea, CA). Compounds dissolved in DMSO and positive control (ketoconazole) were transferred to the assay plates at 23 nl using a Pintool station (Wako, San Diego, CA). The assay plates were incubated at room temperature for 10 min. Then 2 ul of NADPH regeneration solution was added to each well of the assay plates using an FRD and incubated at 37C for 1 h. The reaction was stopped by adding 4 ul of detection reagent using an FRD and after 20 min incubation at room temperature the luminescence signal was measured using a ViewLux plate reader (Perkin Elmer, Shelton, CT). Data were expressed as relative luminescence units.
On the % scale 0 is the no-effect control and ±100 the full control effect; potency means the concentration at half of the fitted maximal effect.

SMILES	Potency	activity change, negative = inhibition
C=CCCCCCCCCC(=O)O	inactive	
CC(C)CC(C)O (stereo not given)	inactive	
CCO[Si](CCC#N)(OCC)OCC	inactive	
CCCCCCCCCCCC(=O)OC		20.2% (inactive)
COc1ccc(N)c(C)c1	39.8 µM (active) and 39.9 µM (active)	
N[C@H](Cc1c[nH]c2ccccc12)C(=O)O		-10.1% [at 52.9 µM] (inactive)
CCCCCC(=O)O	71.1 µM (active) and inactive	
C=CCc1ccc(OC)c(OC)c1	inactive	
c1ccc2c(c1)Cc1ccccc1-2	inactive and 35.6 µM (active)	
CC1(C)OC[C@@H]2O[C@@]3(C(=O)O)OC(C)(C)O[C@H]3[C@@H]2O1	inactive	
CC1(C)NC(=O)NC1=O	inactive	
CC(C)OP(=O)(CP(=O)(OC(C)C)OC(C)C)OC(C)C	35.6 µM (active) and inactive	
Clc1ccccn1	inactive	
O=C1C(c2[nH]c3ccccc3c2O)=Nc2ccccc21	inactive	
C[Si]1(C)O[Si](C)(C)O[Si](C)(C)O[Si](C)(C)O1	inactive	
CCCCCCO	inactive	
OCc1ccccc1	35.1 µM (active)	
OCc1cccc(Oc2ccccc2)c1	10.2 µM (active) and 22.4 µM (active)	
CCNc1ccccc1	25.6 µM (active)	
CC(=O)CCC=C(C)C	inactive	

SMILES	Potency	activity change, negative = inhibition
CCCCCCCCCCCCCCCC(=O)OC(C)C	inactive	
O=C1c2ccccc2CCc2ccccc21	18.2 µM (active) and 7.76 µM (active)	
O=S(=O)(O)c1ccc(N=Nc2c(O)ccc3cc(S(=O)(=O)O)ccc23)cc1	71.3 µM (active)	
CCCCCCCC=O	inactive	
c1ccc(Oc2ccccc2)cc1	inactive	
CC(C)CC(=O)CC(C)CC(C)C (stereo not given)	79.2 µM (active) and inactive	
CSc1ccc(Cl)cc1	inactive	
CC(=O)OC1CC(C)OC(C)O1 (stereo not given)	70.1 µM (active) and inactive	
O=C(O)c1ccc(C(=O)O)c(C(=O)O)c1	inactive	
CN(C)c1ccc(Cc2ccc(N(C)C)cc2)cc1	179 nM (active) and 356 nM (active)	
O=C(O)CCCCCCCCC(=O)O	50.5 µM (active) and inactive	
CCCCCCCCCCN	7.14 µM (active) and 5.64 µM (active)	
CNC(=O)Oc1ccc2c(c1)[C@]1(C)CCN(C)[C@@H]1N2C	25.2 µM (active) and inactive	
CC(O)CC(C)(C)O (stereo not given)	inactive	
CC(C)OC(=O)COc1ccc(Cl)cc1Cl	11.1 µM (active) and 50.2 µM (active)	
CC(C)(C)c1cc(Cc2cc(C(C)(C)C)c(O)c(C(C)(C)C)c2)cc(C(C)(C)C)c1O		7.26% (inactive)
CC(CCO)CC(C)(C)C (stereo not given)	inactive and 79.6 µM (active)	
COc1cc(OC)c(C(=O)CCCN2CCCC2)c(OC)c1		16.1% [at 52.9 µM] (inactive)
CCCCCCCO	72 µM (active) and inactive	
O=[N+]([O-])c1ccc2nc[nH]c2c1		5.03% (inactive)
